D1 PAM – enhances dopamine response at the human D1 receptor; P21728; HEK293 TREx D1 cells, calcium flux, dopamine EC20 potentiation; potentiation, % at 10 µM; 360,000 tested, 0.036% active; in the data active = potentiation above about 30%
DRD3 antagonist – antagonists of human D3 dopamine receptor; D3R cells, DiscoveRx beta-arrestin luminescence, antagonist mode; active compounds read low; max response, negative = inhibition, %; P35462; 360,000 tested, 2.5% active; AID 652054; in the data active = max response below about -50%; inconclusive = no clear call, values can overlap the other calls
Target sequence (P35462 whole entry, looked up): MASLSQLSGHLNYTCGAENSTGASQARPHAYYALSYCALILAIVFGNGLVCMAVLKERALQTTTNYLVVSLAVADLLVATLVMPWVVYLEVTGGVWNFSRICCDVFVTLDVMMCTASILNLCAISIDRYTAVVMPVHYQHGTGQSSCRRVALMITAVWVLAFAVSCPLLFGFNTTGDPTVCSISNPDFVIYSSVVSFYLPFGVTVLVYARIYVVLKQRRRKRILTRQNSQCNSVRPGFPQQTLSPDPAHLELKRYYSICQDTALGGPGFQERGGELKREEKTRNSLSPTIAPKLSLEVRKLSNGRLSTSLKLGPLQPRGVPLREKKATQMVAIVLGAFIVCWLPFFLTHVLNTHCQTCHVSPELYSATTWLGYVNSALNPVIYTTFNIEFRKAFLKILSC
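Cells plated overnight at 1500 cells/well, then exposed to library compounds with dopamine controls for 90 minutes at 37 degrees C. DiscoveRx reagent added for 30–60 minutes at room temperature; luminescence read, quantitative HTS format.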
D1 agonist – activates the human D1 dopamine receptor; P21728; HEK293 T-REx D1 cells, calcium flux, agonist mode; activation, % at 2 µM; 360,000 tested, 1% active; AID 504660; in the data active = activation above about 30%
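Tetracycline-induced HEK293 TREx D1 cells, force-coupled to calcium signalling, were dye-loaded with a no-wash calcium kit. Compound was pin-added after a 10 s baseline. Fluorescence was read kinetically at 1 cycle/s for 180 s, with calcium rises flagged as agonism.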
D1 antag – antagonists of human D1 dopamine receptor | P21728 | HEK293 TREx D1 cells, calcium flux, dopamine EC80; active compounds read low | activity change, negative = inhibition, % at 10 µM | 360,000 tested, 3.2% active; in the data active = activity change below about -30%
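Cells carrying a force-coupled, tetracycline-inducible human D1 receptor report calcium flux. Each well gets a 10 s baseline, compound with 180 s monitoring, then an EC80 dopamine stimulus with a second 180 s kinetic read.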
DRD3 agonist – D3 dopamine receptor (human) agonism; AID 652048; P35462; max activation, %; D3R DiscoveRx beta-arrestin cells, luminescence, 90 min; 410,000 tested, 0.58% active; in the data active = max activation above about 30%
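Agonist-mode cell screen: cells plated at 1500/well and incubated overnight at 37 °C, then exposed to library compounds for 90 min at 37 °C. Detection reagent was added for 30–60 min at room temperature, and luminescence was read.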
Hits are given with their value; - = inactive; ? = inconclusive; . = no result shown. The list is not random: actives were taken first. Their share in the collection is about 6.1%.

SMILES	D1 PAM	DRD3 antagonist	D1 agonist	D1 antag	DRD3 agonist
O=C1/C(=C\c2cccc(O)c2)SC(=S)N1Cc1ccccc1	-	-	-	-	-
COc1ccc(OC)c(NC(=O)C(C)n2nc(C)c3c(C)n(-c4ccccc4)nc3c2=O)c1 (stereo unspecified)	-	.	-	-	-
COC(=O)c1ccccc1NC(=O)Cn1c(-c2nonc2N)nc2ccccc21	-	-	-	-67	-
CC1CCCC(C)N1C(=O)CN1C(=O)NC2(CCOc3ccccc32)C1=O (stereo unspecified)	-	-	-	-31	-
CC(=O)N1N=C(c2ccc(C)cc2)CC1c1cn(-c2ccccc2)nc1-c1cccs1 (stereo unspecified)	-	.	-	-	-
O=C(Nc1ccc2c(c1)CCCN2C(=O)c1cccs1)c1cccc(C(F)(F)F)c1	-	.	-	-58.0	-
Cc1ccccc1C(=O)Nc1nc2c(s1)CC(C(C)(C)C)CC2 (stereo unspecified)	-	.	-	-	-
O=C(NCCCN1CCc2ccccc2C1)C1CCN(S(=O)(=O)N2CCCC2)CC1	-	-79.8	-	-	-
CC(NC(=O)CN(c1cccc(C(F)(F)F)c1)S(=O)(=O)c1ccc(Cl)c([N+](=O)[O-])c1)c1ccccc1 (stereo unspecified)	-	-54	-	-	-
CC(=O)Nc1ccc(NC(=O)C(C)OC(=O)c2c(C)nn(-c3ccccc3)c2Cl)cc1 (stereo unspecified)	.	-	-	-	-
CCCCNC(=O)Nc1ccnn1C1CCCCC1	-	-76	-	-	-
O=C(CCCOc1ccccc1)Nc1nncs1	-	-	-	-35	-
NC(=S)c1cc2ccc(O)cc2oc1=O	-	-68	-	-	-
Cc1ccc(CNS(=O)(=O)c2cc3c(cc2Cl)NC(=O)CO3)o1	-	.	-	-	-
CCc1nc2c(OCc3cc(Cl)cc(Cl)c3)cccn2c1N(C)C(=O)c1ccc(OC)cc1	.	-63	.	.	-
CC1(CC(=O)N/N=C/c2ccc(OCc3ccc(Cl)cc3Cl)cc2)OCCCO1	-	-	-	-31.3	-
COCC(=O)Nc1nnc(-c2ccc(C(C)(C)C)cc2)s1	-	-	34	-	-
COc1ccc(O)c(C(=O)c2cnc3onc(C)c3c2)c1	-	-	-	-39	-
CC(C)(CN1CCNCC1)NS(=O)(=O)c1ccc(Cl)cc1	-	-95	-	-	-
Cc1c(C(=O)O)oc2c1ccc1ccccc12	-	-	-	-	-
COc1ccc(OC)c(S(=O)(=O)NCCCN2CCOCC2)c1	.	-	.	.	-
CC(=O)Nc1cccc(-c2ccnc3c2CC(C(=O)NCc2cccs2)O3)c1 (stereo unspecified)	.	-78	.	.	-
CCCOc1ccc(-c2nnc(-c3ccncc3)o2)cc1	-	-71	-	-	-
COc1cccc(NC(=O)c2sc3nc(C)c(C(=O)Nc4ccc(C)cc4C)c(-c4ccco4)c3c2N)c1	-	.	36	-	-
CC1CNc2c(cccc2S(=O)(=O)N[C@@H](CCCN=C(N)N)C(=O)N2CC[C@@H](C)C[C@@H]2C(=O)O)C1 (stereo partly specified)	-	.	-	-	.
SMILES	D1 PAM	DRD3 antagonist	D1 agonist	D1 antag	DRD3 agonist
COc1ccc(OC)c(NC(=O)Nc2cccc3ccccc23)c1	-	-57.3	-	-	-
COc1ccc(C=Nc2cccnc2N)cc1	-	-	-	-	-
CC(=O)N1CCc2cc(S(=O)(=O)N3CCN(S(=O)(=O)c4c(F)cccc4F)CC3)ccc21	-	.	-	-	.
CCCCN1C(=O)/C(=C/C=C2\Oc3ccccc3N2CC)SC1=S	-	-	393	-	-
Cc1cc2oc(C(=O)Nc3ccc(S(=O)(=O)N(C)c4ccccc4)cc3)cc(=O)c2cc1C	-	.	-	-	-
O=C(NCCCNCc1ccccc1)/C(=N\O)c1ccccc1	-	-	-	-	-
CCOc1ccc(NC(=O)c2ccc3nc(Cc4ccccc4)oc3c2)cc1	-	.	-	-	-
CC(=O)N1c2ccc(S(=O)(=O)Nc3ccc(Cl)cc3C)cc2CC1C (stereo unspecified)	-	.	-	-	-
Cc1ccc(C)c(N2CCN(C(=O)NCc3noc4ccccc34)CC2)c1	-	.	-	-42	-
Cc1ccc(-c2noc(C3CCCN(C(=O)c4c(F)cccc4F)C3)n2)cc1 (stereo unspecified)	-	-70.1	-	-	-
Cc1cccc(CCN=c2c([N+](=O)[O-])nn(-c3ccccc3)n2O)c1	-	-	-	-	-

Source: PubChem BioAssay
